# Inconclusive results are not listed. Where a call stands in place of a potency, no number is given. Activity calls are given as the source filed them. The call rests on the fitted dose curve; in most records, active means well fitted cell-killing curve with a large enough effect; inconclusive means small, poorly fitted or top-dose-only effect; inactive means no such curve, though single readings can be large or run the other way.
# Assay: qHTS of pediatric cancer cell lines to identify multiple opportunities for drug repurposing: Primary screen for Rh41 cells (AID 1347108); further: nearly all actives have a fitted effect of over 70% in size
# Conditions: Rh41 rhabdomyosarcoma viability, CellTiter-Glo luminescence, 48 h; series mostly up to 46 µM
# Method in brief: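 Plated cells (500-1,000 per well, growth media) were allowed to settle for 5 hours, treated with compound dilutions for 48 hours, then lysed with CellTiter-Glo for 15 min at room temperature before luminescence reading.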
# Potency means the concentration at half of the fitted maximal effect.
row,Compound,Potency
1,COc1ccc2cccc(CCNC(C)=O)c2c1,inactive
2,CC(C)OC(=O)C(C)(C)Oc1ccc(C(=O)c2ccc(Cl)cc2)cc1,inactive
3,Cc1ccc(C(=O)Nc2cccc(C(F)(F)F)c2)cc1Nc1nc(-c2cccnc2)nc2c1cnn2C,18.7 µM (active)
4,CCN(CC)C(=O)c1ccc(O)c(OC)c1,inactive
5,N#Cc1ccc(NC(=O)Nc2ccccc2Br)c2n[nH]nc12,inactive
6,C[C@]12CC[C@@H]3c4ccc(O)cc4CC[C@H]3[C@H]1C[C@@H](O)[C@H]2O,inactive
7,CC1(C)Cc2c(sc(NC(=S)NC(=O)c3ccccc3)c2C(=O)O)CO1,inactive
8,O=c1c(-c2ccc(O)cc2)coc2cc(O)ccc12,inactive
9,O=C(O)c1cc(-c2ccccc2)nc2ccccc12,inactive
10,CO[C@H]1C=CO[C@@]2(C)Oc3c(C)c(O)c4c(O)c(c5c(c4c3C2=O)NC2(CCN(CC(C)C)CC2)N=5)=NC(=O)C(C)=CC=C[C@H](C)[C@H](O)[C@@H](C)[C@@H](O)[C@@H](C)[C@H](OC(C)=O)[C@H]1C,inactive
11,CC(=O)CCCCn1c(=O)c2c(ncn2C)n(C)c1=O,inactive
12,CCCCCN(C)CCC(O)(P(=O)(O)O)P(=O)(O)O,inactive
13,C=C1C(=O)OC(CCCCCCCC)C1C(=O)O (stereo unspecified),inactive
14,Cc1ccc(C(C)(O)c2nc3ccccc3s2)c(C)c1 (stereo unspecified),inactive
15,COCCCCC(=NOCCN)c1ccc(C(F)(F)F)cc1,20.9 µM (active)
16,CN(C)c1cc(NC(=O)CNC(C)(C)C)c(O)c2c1C[C@@H]1C[C@H]3[C@H](N(C)C)C(=O)C(C(N)=O)=C(O)[C@@]3(O)C(=O)C1=C2O,inactive
17,CC(=Cc1ccccc1)C=C1SC(=S)N(CC(=O)O)C1=O,inactive
18,NC(=O)NN=Cc1ccc([N+](=O)[O-])o1,inactive
19,C[C@@H](O)[C@H]1C(=O)N2C(C(=O)O)=C(S[C@@H]3CN[C@H](C(=O)N(C)C)C3)[C@H](C)[C@H]12,inactive
20,CCN(CC)CCNC(=O)c1ccc(N)cc1,inactive
21,CN1C[C@H]2c3ccccc3Oc3ccc(Cl)cc3[C@@H]2C1,inactive

# Reference: PubChem BioAssay (NCATS)
